± gives the standard deviation of the averaged measurements.

Common to all, as to details: concentration: 10 µM; 24 h
Assay [1] relates to HCC1569. Nature of the assay: cell number relative to DMSO (% of DMSO); higher = more cells (less growth inhibition / toxicity). The essentials: (§1)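 For HCC1569 and TDF cells, compounds at 10 µM were applied for 24 h at 37 °C in triplicate in 384-well plates. Cells were fixed in 3.7% formaldehyde, stained for H1.0 and with DAPI, and imaged at ×10 over six fields per well. The endpoint, H1.0 nuclear intensity or cell number, is shown as percent of the plate control using the median of replicates. Positional effects were smoothed for HCC1569 only.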

Assay [2] deals with TDF. Described as above. The essentials:
as §1

Assay [3] concerns TDF. Nature of the assay: H1.0 immunofluorescence intensity relative to DMSO (% of DMSO); higher = stronger H1.0 induction, active = 120 or more. A digest of the protocol:
as §1

In assay [4] the test system is HCC1569. Nature of the assay: H1.0 immunofluorescence intensity relative to DMSO (% of DMSO); higher = stronger H1.0 induction, active = 140 or more. The essentials: as §1
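Throughout, for H1.0 immunofluorescence intensity relative to DMSO: TDF is a line of transformed human dermal fibroblasts of mesenchymal origin.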
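Throughout, for cell number relative to DMSO: TDF denotes transformed human dermal fibroblasts of mesenchymal origin.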

As for `CC(CCc1ccccc1)NC(C)C(O)c1ccc(O)cc1.Cl` (centres undefined) [Nylidrin hydrochloride], the cell number in assay [1] worked out at 102; in assay [2] it was 109. For the same compound, the figures for the H1.0 immunofluorescence intensity in assay [3] and in assay [4] were 92.4 (inactive) and 96.5 (inactive), respectively.

Regarding `CN1C2CCC1CC(OC(=O)C(CO)c1ccccc1)C2.CN1C2CCC1CC(OC(=O)C(CO)c1ccccc1)C2.O=S(=O)(O)O` (centres undefined) [Atropine sulfate], the results for the H1.0 immunofluorescence intensity in assay [3] and in assay [4] were 91.7 (inactive) and 88.9 (inactive), respectively.

With `O=C(O)C=CC(=O)O.O=C(O)C=CC(=O)O.c1ccc2nc(N3CCNCC3)ccc2c1` [Quipazine dimaleate], the cell number in assay [1] was found to be 97.5; in assay [2], 103. Moreover, the H1.0 immunofluorescence intensity is 90 (inactive) in assay [3] and 112 (inactive) in assay [4].

`CN1CCC2(CCN3CCc4c(oc5ccccc45)C3C2)N(C)C1=O.Cl` (centres undefined): the cell number in assay [1] is 102; in assay [2] it was 91. The figures for the H1.0 immunofluorescence intensity in assay [3] and in assay [4] were 95 (inactive) and 110 (inactive), respectively.

`CC(=O)OCC1=CC2C3C(C)(C)C3(OC(=O)Cc3ccccc3)CC(C)C2(O)C2C=C(C)C(=O)C2(O)C1` (centres undefined) [12-Deoxyphorbol 13-phenylacetate 20-acetate]: the cell number is 90.8 in assay [1] and 74 in assay [2]. For the same compound, the H1.0 immunofluorescence intensity in assay [3] is 105 (inactive); in assay [4], 137 (inactive).

On to `COc1ccc2c(c[n+](C)c3c4cc5c(cc4ccc23)OCO5)c1OC.[Cl-]` [Chelerythrine chloride], for which the cell number was 55.4 in assay [1] and 0.93 in assay [2]. Also, the H1.0 immunofluorescence intensity in assay [4] is 157 (active).

Take `COc1ccc(OC)c(C(O)C(C)N)c1.Cl` (centres undefined) [Methoxamine hydrochloride]: the cell number in assay [1] was determined as 101; in assay [2], 106. The H1.0 immunofluorescence intensity is 95.2 (inactive) in assay [3] and 94.3 (inactive) in assay [4].

Turning to `Clc1ccc(C2CC3CCC2N3)cn1` (racemic), the cell number in assay [1] was found to be 102; in assay [2], 96.3. Further, the figures for the H1.0 immunofluorescence intensity in assay [3] and in assay [4] were 90.6 (inactive) and 81.4 (inactive), respectively.

Regarding `C#CCNC(C)Cc1ccccc1.Cl` (stereo not drawn) [R-(-)-Desmethyldeprenyl hydrochloride], the cell number was determined as 102 in assay [1] and 103 in assay [2]. In addition, the values for the H1.0 immunofluorescence intensity in assay [3] and in assay [4] were 97.2 (inactive) and 90.7 (inactive), respectively.

Consider `CC1Cc2c(Cl)cc(C(=O)NC(Cc3ccccc3)C(=O)O)c(O)c2C(=O)O1` (centres undefined) [Ochratoxin A], for which the cell number in assay [1] came to 107; in assay [2] it was 92.7. In addition, the H1.0 immunofluorescence intensity is 103 (inactive) in assay [3] and 92.1 (inactive) in assay [4].

Take `O=C(O)c1cc[c]([Hg][Cl])cc1` [4-Chloromercuribenzoic acid]: the cell number in assay [1] came to 102; in assay [2], 111. For the same compound, the values for the H1.0 immunofluorescence intensity in assay [3] and in assay [4] were 91.8 (inactive) and 92.6 (inactive), respectively.

As for `COC1CC(CC2CCC(C)C(C(C)C(=O)[O-])O2)OC2(OC(C)(C3CCC(C)(C4OC(C5OC(O)(CO)C(C)CC5C)CC4C)O3)CC2C)C1C.[Na+]` (centres undefined) [Nigericin], the cell number in assay [1] stood at 53.3; in assay [2] it was 68.8. Besides, the H1.0 immunofluorescence intensity in assay [3] was 122 (active); in assay [4], 183 (active).

For `NC(CCCCCP(=O)(O)O)C(=O)O` (racemic), the cell number was 102 in assay [1] and 105 in assay [2]. In addition, the H1.0 immunofluorescence intensity is 96.9 (inactive) in assay [3] and 98.4 (inactive) in assay [4].

Turning to `CNCCc1ccc(O)c(O)c1.Cl` [N-Methyldopamine hydrochloride], the cell number in assay [1] worked out at 105; in assay [2], 92.2. In addition, the H1.0 immunofluorescence intensity in assay [3] was 95.3 (inactive); in assay [4], 94 (inactive).

As for `CCN(CC)C(=O)NC1CC2c3cccc4[nH]cc(c34)CC2N(C)C1` (stereo not drawn) [R(+)-Terguride], the values for the cell number in assay [1] and in assay [2] were 101 and 110, respectively. For the same compound, the figures for the H1.0 immunofluorescence intensity in assay [3] and in assay [4] were 91.9 (inactive) and 99.5 (inactive), respectively.

Take `CCC(C)C1OC2(C=CC1C)CC1CC(CC=C(C)C(OC3CC(OC)C(OC4CC(OC)C(O)C(C)O4)C(C)O3)C(C)C=CC=C3COC4C(O)C(C)=CC(C(=O)O1)C34O)O2` (centres undefined) [Abamectin]: the cell number in assay [1] is 101; in assay [2] it was 94.4. Moreover, the H1.0 immunofluorescence intensity was 101 (inactive) in assay [3] and 103 (inactive) in assay [4].

For `CC1OC(=O)C2CC3CCCCC3C(C=CC3CCCC(C)N3C)C12` (single isomer, unassigned; (+)) [(+)-Himbacine], the cell number stood at 102 in assay [1] and 112 in assay [2]. The H1.0 immunofluorescence intensity in assay [3] was 91 (inactive); in assay [4], 109 (inactive).

For `CCN(CCCl)Cc1ccccc1Br.Cl` [DSP-4 hydrochloride], the cell number was 98.7 in assay [1] and 103 in assay [2]. Besides, the values for the H1.0 immunofluorescence intensity in assay [3] and in assay [4] were 92.8 (inactive) and 92.4 (inactive), respectively.

Consider `CC(C)C1C(=O)OC2CCN3CC=C(COC(=O)C(C)(O)C1(C)O)C23` (centres undefined) [Trichodesmine], for which the values for the cell number in assay [1] and in assay [2] were 99.6 and 103, respectively. For the same compound, the H1.0 immunofluorescence intensity is 93.2 (inactive) in assay [3] and 89.8 (inactive) in assay [4].

As to `COc1ccc(C(=O)N2CCCC2=O)cc1` [Aniracetam], the results for the cell number in assay [1] and in assay [2] were 100.1 ± 0.23 and 97.8 ± 14, respectively. The results for the H1.0 immunofluorescence intensity in assay [3] and in assay [4] were 92.7 (inactive) and 95 (inactive), respectively.

In the case of `O=C(O)CCCc1ccc(N(CCCl)CCCl)cc1` [Chlorambucil], the cell number in assay [1] was found to be 86.2 ± 2.5; in assay [2], 85.1 ± 7.6. Further, the H1.0 immunofluorescence intensity in assay [3] is 97.1 (inactive); in assay [4], 98.4 (inactive).

With `Clc1ccc(C(c2ccc(Cl)cc2)n2cc[n+](CC(OCc3ccc(Cl)cc3Cl)c3ccc(Cl)cc3Cl)c2)cc1.[Cl-]` (centres undefined) [Calmidazolium chloride], the cell number worked out at 17.8 in assay [1] and 0.84 in assay [2]. In addition, the H1.0 immunofluorescence intensity in assay [4] is 95.3 (inactive).
